hgDAF12 agonist: H. glycines DAF-12 receptor agonists, primary screen, cell-based, luminescence, HEK293, GAL4 fusion, UAS-luciferase | Nuclear hormone receptor DAF-12 (Heterodera glycines), GAL4 fusion | HEK293 GAL4-hgDAF12 UAS-luciferase reporter, agonist luminescence; normalized to butyrate control | activation, % at 6.8 µM | hit rate 1.8% among 370,000 | AID 687014, 2013;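 active = activation above a cutoff set at the mean of all screened compounds plus 3 SD, cut at about 10% in these data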;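 note: 0% = DMSO wells and 100% = sodium butyrate wells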
ssDAF12 agonist: S. stercoralis DAF-12 nuclear receptor activators, primary screen, cell-based, luminescence, HEK293, GRIP1 co-expression, lit1-tk-luc; AID 652126, 2013; activation, % at 6.8 µM; HEK293 ssDAF-12/GRIP1 lit1-tk-luc reporter; % of 3 µM dafachronic acid response; Nuclear hormone receptor DAF-12 (Strongyloides stercoralis); hit rate 1% among 370,000;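 active = activation above the mean over all tested compounds plus 3 SD, cut at about 0.9% in these data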;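 note: 0% = DMSO-only wells and 100% = 3 µM delta7-dafachronic acid wells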
hcDAF-12 act: H. contortus DAF-12 nuclear receptor activators, primary screen, cell-based, luminescence, HEK293, lit1-tk-luc reporter; hit rate 1.4% among 370,000; AID 652067, 2013; activation, % at 6.8 µM; HEK293 hcDAF-12 lit1-tk-luc reporter; 0% DMSO, 100% Δ7-dafachronic acid;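 active = activation above the mean of all tested compounds plus 3 SD, cut at about 5.5% in these data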;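 note: 100% = response to 3 µM Δ7-dafachronic acid high control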
DAX1 inh-1: DAX1 (NR0B1) inhibitors on StAR promoter, primary screen, cell-based, luminescence, SF-1 (NR5A1), full-length DAX-1; inhibition, % at 6.8 µM; hit rate 1.1% among 370,000; HEK293T StAR-luciferase reporter, SF-1/DAX-1 repression relief; AID 652010, 2013;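 active = inhibition above the mean over all tested compounds plus 3 SD, cut at about 3.6% in these data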;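 note: 0% = DAX-1 cells with DMSO and 100% = cells lacking DAX-1 with DMSO; higher inhibition means more luminescence from relief of DAX-1 repression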
DAX1 inh-2: DAX1 (NR0B1) inhibitors, primary screen, cell-based, HEK293, Gal4-DAX1, luciferase luminescence. Nuclear receptor subfamily 0 group B member 1 (Homo sapiens), P51843. HEK293 Gal4-DAX1 luciferase reporter. inhibition, % at 6.75 µM. hit rate 0.99% among 340,000. AID 504766, 2011;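 active = inhibition above the mean over all tested compounds plus 3 SD, cut at about 4.2% in these data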;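 note: 0% = DAX1-transfected cells with DMSO and 100% = empty-vector control cells with DMSO; inhibition shows as a rise in luminescence from relieved DAX1 repression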
Target sequence (P51843 207-470 limits assumed): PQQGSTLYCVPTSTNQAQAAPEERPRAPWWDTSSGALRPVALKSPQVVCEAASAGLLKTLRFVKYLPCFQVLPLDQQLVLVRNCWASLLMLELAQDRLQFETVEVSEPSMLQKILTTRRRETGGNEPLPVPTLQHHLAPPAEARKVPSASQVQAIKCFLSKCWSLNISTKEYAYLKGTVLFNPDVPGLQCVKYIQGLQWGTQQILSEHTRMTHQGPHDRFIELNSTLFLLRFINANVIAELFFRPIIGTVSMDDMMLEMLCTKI
* = called active by the depositor. An excerpt weighted towards active compounds, which were near 4.1% of everything screened.

`O=C(COc1ccccc1F)Nc1ccc2c(c1)CCC2` gave hgDAF12 agonist 14.9*, ssDAF12 agonist -1.1, hcDAF-12 act 0.5, DAX1 inh-1 3.7* and DAX1 inh-2 0.8.
For CN1CCN(CC(=O)Nc2nc(-c3c[nH]c4ccccc34)cs2)CC1 the results were hgDAF12 agonist 4.1, ssDAF12 agonist -0.3, hcDAF-12 act 1.7, DAX1 inh-1 1.8 and DAX1 inh-2 1.4.
Screening CCOc1ccccc1C(=O)N/N=C/c1coc2ccc(C)cc2c1=O returned hgDAF12 agonist 8.7, ssDAF12 agonist 0.3, hcDAF-12 act 2.4, DAX1 inh-1 -0.4 and DAX1 inh-2 0.0.
O=c1c(/C=N/Nc2ccccc2)c(Sc2nnnn2-c2ccccc2)nc2ccccn12 was read as hgDAF12 agonist 12.3*, ssDAF12 agonist -0.2, hcDAF-12 act 6.3*, DAX1 inh-1 0.1 and DAX1 inh-2 -2.5.
Cc1ccc(S(=O)(=O)NC(=O)Nc2cccc([N+](=O)[O-])c2)cc1 was read as hgDAF12 agonist 1.1, ssDAF12 agonist -0.7, hcDAF-12 act -2.1, DAX1 inh-1 -0.5 and DAX1 inh-2 0.3.
For COc1cc(O)c(C(CC(=O)N2CCC(C)CC2)c2ccc3c(c2)OCO3)c(OC)c1 (stereo unspecified) the results were hgDAF12 agonist 2.9, ssDAF12 agonist -1.5 and hcDAF-12 act -1.8.
Screening Clc1ccccc1Cn1nnc(-c2ccccc2)n1 returned hgDAF12 agonist 2.0, ssDAF12 agonist 4.3*, hcDAF-12 act 0.1, DAX1 inh-1 0.3 and DAX1 inh-2 -0.1.
Screening CCc1ccccc1NC(=O)CN(C)C(=O)c1cc(C2CC2)nc2c1cnn2C(C)C returned hgDAF12 agonist 0.4, ssDAF12 agonist -1.2, hcDAF-12 act -1.2, DAX1 inh-1 -0.3 and DAX1 inh-2 0.1.
CN(CCOc1ccccc1)C(=O)C1CCC(=O)N(CCc2ccc(Cl)cc2)C1 (stereo unspecified) was read as hgDAF12 agonist 2.7, ssDAF12 agonist -0.6, hcDAF-12 act 0.7, DAX1 inh-1 2.9 and DAX1 inh-2 0.5.
CC1(C)CC(=O)c2sc(N3CCCCC3)nc2C1 was read as hgDAF12 agonist 4.3, ssDAF12 agonist -0.1, hcDAF-12 act 1.0, DAX1 inh-1 0.9 and DAX1 inh-2 2.5.
Screening CCCCCCCC(=O)O returned hgDAF12 agonist -0.2, ssDAF12 agonist -1.4, hcDAF-12 act 0.4, DAX1 inh-1 0.1 and DAX1 inh-2 4.7*.
`C=C(C)Cn1cnc2c(oc3nc4c(cc32)CCCC4)c1=O` gave hgDAF12 agonist 7.2, ssDAF12 agonist -0.5, hcDAF-12 act 2.2, DAX1 inh-1 1.4 and DAX1 inh-2 6.6*.
Screening COc1ccc(OC)c(C2c3[nH]c4ccccc4c3C[C@H]3C(=O)N(C4CC4)CC(=O)N23)c1 (stereo partly specified) returned hgDAF12 agonist 1.9, ssDAF12 agonist 0.3, hcDAF-12 act 5.8*, DAX1 inh-1 0.2 and DAX1 inh-2 -0.2.
`O=C(Nc1nccs1)c1ccc(Br)o1` gave hgDAF12 agonist 8.1, ssDAF12 agonist -0.5, hcDAF-12 act 5.8*, DAX1 inh-1 1.2 and DAX1 inh-2 2.2.
`CCOC(=O)c1c(C)nc(C)c(C(=O)OCC)c1-c1ccccc1` gave DAX1 inh-2 0.6.
Screening O=C(c1cc(-c2ccccc2O)on1)N1CCOCC1 returned hgDAF12 agonist 8.7, ssDAF12 agonist -0.5, hcDAF-12 act -0.1, DAX1 inh-1 1.0 and DAX1 inh-2 2.8.
For C/C(=N\NC(N)=O)c1ccc(-n2ccnc2)cc1 the results were hgDAF12 agonist 0.7, ssDAF12 agonist -1.2, hcDAF-12 act -0.5, DAX1 inh-1 0.3 and DAX1 inh-2 0.7.
Screening CCCCCCNC(=O)C1CSCCS(=O)(=O)N1Cc1ccc(C)cc1 (stereo unspecified) returned hgDAF12 agonist -0.6, ssDAF12 agonist -1.0, hcDAF-12 act 0.4 and DAX1 inh-1 0.5.
For O=C(NCCO)/C(=C/c1ccc2c(c1)OCO2)NC(=O)c1ccc(Br)cc1 the results were hgDAF12 agonist 0.5, ssDAF12 agonist -0.8, hcDAF-12 act -1.0, DAX1 inh-1 -0.4 and DAX1 inh-2 4.5*.
CCc1ccc(NC(=O)c2noc3c2CCc2ccccc2-3)cc1 was read as hgDAF12 agonist 2.4, ssDAF12 agonist -0.2, hcDAF-12 act -0.9, DAX1 inh-1 -0.1 and DAX1 inh-2 2.4.
Screening S=C(NCc1ccccn1)Nc1ccccc1Cl returned hgDAF12 agonist 2.3, ssDAF12 agonist -0.6, hcDAF-12 act 5.6*, DAX1 inh-1 1.3 and DAX1 inh-2 0.7.
`COC(=O)/C(C#N)=C1/C=Cc2ccccc2N1` gave hgDAF12 agonist 10.4, ssDAF12 agonist -0.8, hcDAF-12 act 5.9*, DAX1 inh-1 1.2 and DAX1 inh-2 3.4.
Screening CCOC(=O)N1CCN(c2ncnc3c2cnn3-c2ccc(OC)cc2)CC1 returned hgDAF12 agonist 1.6, ssDAF12 agonist -1.7, hcDAF-12 act -0.1, DAX1 inh-1 -0.9 and DAX1 inh-2 -0.2.
For CSCCC(NC(=O)c1ccc(Cl)cc1)C(=O)OCC(C)=O (stereo unspecified) the results were hgDAF12 agonist -0.1, ssDAF12 agonist -1.9, hcDAF-12 act 0.9, DAX1 inh-1 0.7 and DAX1 inh-2 5.6*.
For CCCCC(C(=O)O)C(C)CC(=O)Nc1nncs1 (stereo unspecified) the results were hgDAF12 agonist 4.9, ssDAF12 agonist -1.3, hcDAF-12 act 0.6, DAX1 inh-1 0.3 and DAX1 inh-2 4.7*.
Screening Fc1ccc(NC(=S)Nc2cccc3ccccc23)cc1 returned hgDAF12 agonist 1.8, ssDAF12 agonist 0.2, hcDAF-12 act 5.7*, DAX1 inh-1 0.7 and DAX1 inh-2 0.6.
O=C(COC(=O)CN1C(=O)C2CCCCC2C1=O)Nc1cc(S(=O)(=O)N2CCOCC2)ccc1Cl (stereo unspecified) was read as hgDAF12 agonist -1.0, ssDAF12 agonist -1.8, hcDAF-12 act 0.3, DAX1 inh-1 0.6 and DAX1 inh-2 -1.6.
